Source: PubChem BioAssay (Tox21)
Results filed as inconclusive are left out. Calls of active or inactive are those of the source. Calls come from the whole dose curve; as a rule, active = well fitted curve in the direction sought with a large enough effect in the repeat runs; inconclusive = weak or mixed curves; inactive = no such curve, though single readings can be large; an effect the other way counts as inactive or inconclusive.

Tests used:
[1] = Human pregnane X receptor (PXR) small molecule agonists, qHTS cell viability counter screen (AID 1346977); note: nearly all actives have a fitted effect of over 50% in size; note: potency is the fitted concentration of half-maximal effect
Procedure, shortened: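 Tox21 qHTS format; PXR-Luc HepG2, 2,000/well, charcoal-stripped FBS 5%. Cpd exposure 24hr. Read: CellTiter-Fluor fluorescence, multiplexed with luciferase.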

[2] = Caspase-3/7 induction in HepG2 cells by small molecules, qHTS assay (AID 1346978); note: nearly all actives have a fitted effect of over 15% in size
Procedure, shortened: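 Caspase-3/7 induction was measured by Caspase-Glo 3/7 luminescence (30 min, room temperature) after a 17 hr compound exposure of wild-type HepG2 cells seeded at 2,000 per well and pre-incubated 5 hr.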

[3] = Caspase-3/7 induction in CHO-K1 cells by small molecules, qHTS cell viability counter screen (AID 1346979); note: nearly all actives have a fitted effect of over 35% in size; note: potency is the fitted concentration of half-maximal effect
Procedure, shortened: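 CellTiter-Fluor viability check, qHTS format: wild-type CHO-K1, 16hr compound treatment, 1hr reagent incubation, fluorescence read.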

[4] = Caspase-3/7 induction in HepG2 cells by small molecules, qHTS cell viability counter screen (AID 1346981); note: nearly all actives have a fitted effect of over 30% in size; note: potency is the fitted concentration of half-maximal effect; for activity change, negative = cytotoxicity: series mostly up to about 92 µM
Procedure, shortened: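 After a 5-hr attachment period at 37 C and 5% CO2, wild-type HepG2 cells received compounds in DMSO. Sixteen hours later CellTiter-Fluor was dispensed and the fluorescent signal quantified after a further hour.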

[5] = biological target: Nuclear receptor subfamily 1 group I member 2 (Homo sapiens) (UniProt O75469); experiment: Human pregnane X receptor (PXR) small molecule agonists, qHTS assay (AID 1346982); note: nearly all actives have a fitted effect of over 35% in size; note: potency is the fitted concentration of half-maximal effect
Procedure, shortened: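 Tox21 qHTS; PXR-Luc HepG2; compounds pinned from DMSO; 24 hr, 37 C; ONE-Glo luciferase detection, 30 min room temperature.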

[6] = biological target: Cytochrome P450 2C19 (Homo sapiens) (UniProt P33261); experiment: Cytochrome P450 Family 2 Subfamily C Member 19 (CYP2C19) small molecule antagonists: luciferase reporter qHTS assay (AID 1671197); note: nearly all actives have a fitted effect of over 65% in size; note: potency is the fitted concentration of half-maximal effect; for activity change, negative = inhibition: series mostly up to about 120 µM
Procedure, shortened: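 Luminescent readout of CYP2C19 activity: luciferin product detected 20 min after adding detection reagent. Before that, compound and enzyme-substrate mix preincubated 10 min at room temperature; NADPH-regenerating system started a 1 h, 37C reaction. Ketoconazole as positive control.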

[7] = biological target: Cytochrome P450 2C9 (Homo sapiens) (UniProt P11712); experiment: Cytochrome P450 Family 2 Subfamily C Member 9 (CYP2C9) small molecule antagonists: luciferase reporter qHTS assay (AID 1671198); note: nearly all actives have a fitted effect of over 50% in size; note: potency is the fitted concentration of half-maximal effect; for activity change, negative = inhibition: series mostly up to about 120 µM
Procedure, shortened: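 Enzyme-substrate mix preincubated with compound 10 min at room temperature; reaction started with NADPH regeneration solution, 1 h 37C. Luminescent luciferin product read after 20 min detection reagent.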

[8] = biological target: Cytochrome P450 1A2 (Homo sapiens) (UniProt P05177); experiment: Cytochrome P450 Family 1 Subfamily A Member 2 (CYP1A2) small molecule antagonists: luciferase reporter qHTS assay (AID 1671199); note: nearly all actives have a fitted effect of over 50% in size; note: potency is the fitted concentration of half-maximal effect; for activity change, negative = inhibition: series mostly up to about 120 µM
Procedure, shortened: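 Room-temperature CYP1A2 reaction with proluciferin substrate: compounds added from DMSO, 10 min preincubation, NADPH regeneration for 1 h. Luciferin detection reagent then added; luminescence recorded as RLU.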

[9] = biological target: Cytochrome P450 3A4 (Homo sapiens) (UniProt P08684); experiment: Cytochrome P450 Family 3 Subfamily A Member 4 (CYP3A4) small molecule antagonists: luciferase reporter qHTS assay (AID 1671201); note: nearly all actives have a fitted effect of over 50% in size; note: potency is the fitted concentration of half-maximal effect; for activity change, negative = inhibition: series mostly up to about 120 µM
Procedure, shortened: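 Proluciferin-to-luciferin conversion by CYP3A4, NADPH-regenerated, 1 h RT; luminescence read as RLU. Ketoconazole as control.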

[10] = biological target: Nuclear receptor subfamily 1 group I member 2 (Rattus norvegicus) (UniProt Q9R1A7); experiment: Rat pregnane X receptor (rPXR) activation by small molecules, qHTS assay (AID 1346983); conditions: rPXR luciferase reporter cells, One-Glo luminescence, 24 h; max activation: active compounds read high; note: nearly all actives have a fitted effect of over 20% in size; note: potency is the fitted concentration of half-maximal effect
Procedure, shortened: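 Luminescent readout (One-Glo luciferase, 30 min room temperature) followed 24 hr compound treatment at 37 C of rPXR cells plated 2,000 per well and preincubated 5hr; qHTS format with compounds delivered in DMSO.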

[11] = biological target: Nuclear receptor subfamily 1 group I member 2 (Homo sapiens) (UniProt O75469); experiment: CYP3A4 induction through human pregnane X receptor (PXR) by small molecules, qHTS assay (AID 1346984); note: nearly all actives have a fitted effect of over 40% in size; note: potency is the fitted concentration of half-maximal effect
Procedure, shortened: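 Cells (DPX-2; HepG2 with PXR element plus CYP3A4-promoter luciferase) settled 5hr, then were treated 24hr at 37C. A 3hr, 3uM-final Luciferin-IPA step preceded luminescence measurement with One-Glo.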

[12] = biological target: Nuclear receptor subfamily 1 group I member 2 (Homo sapiens) (UniProt O75469); experiment: Human pregnane X receptor (PXR) activation by small molecules, qHTS assay (AID 1346985); note: nearly all actives have a fitted effect of over 40% in size; note: potency is the fitted concentration of half-maximal effect
Procedure, shortened: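 DPX-2 cells (HepG2 co-transfected with a PXR response element and a CYP3A4-promoter luciferase construct) were seeded at 2,000 per well, rested 5 hr at 37C, then exposed to DMSO-dissolved compounds for 24 hr. Activation was read as luciferase luminescence.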

[13] = biological target: Cytochrome P450 2D6 (Homo sapiens) (UniProt P10635); experiment: Cytochrome P450 Family 2 Subfamily D Member 6 (CYP2D6) small molecule antagonists: luciferase reporter qHTS assay (AID 1671196); note: nearly all actives have a fitted effect of over 50% in size; note: potency is the fitted concentration of half-maximal effect; for activity change, negative = inhibition: series mostly up to about 120 µM
Procedure, shortened: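 Room-temperature luminescent CYP2D6 activity assay: compound preincubated 10 min with enzyme–substrate mix, NADPH-initiated reaction 1 h, detection reagent 20 min before reading.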

[14] = biological target: Voltage-gated inwardly rectifying potassium channel KCNH2 (Homo sapiens) (UniProt Q12809); experiment: Human Ether-a-go-go-Related Gene (hERG) channel small molecule antagonists: fluorescence cell-based qHTS assay (AID 1671200); note: nearly all actives have a fitted effect of over 50% in size; note: potency is the fitted concentration of half-maximal effect;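 for activity change, negative = inhibition: hERG-expressing U2OS cells given a thallium stimulus after FluxOR II dye loading; series mostly up to about 77 µM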
Procedure, shortened: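 Kinetic two-minute fluorescence traces, sampled at 1 s, were collected following thallium stimulus of U2OS cells (1000 per well) that had been cultured overnight at 37 C and loaded with FluxOR II.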

[15] = Caspase-3/7 induction in CHO-K1 cells by small molecules, qHTS assay (AID 1346980); note: nearly all actives have a fitted effect of over 15% in size
Procedure, shortened: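 Luminescent Caspase-Glo 3/7 read (30min, room temperature) quantified apoptosis induction. Cells were wild-type CHO-K1, treated with compound for 17hr at 37 C and 5% CO2.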
% is set by controls: 0 for no effect and ±100 for the full control effect.

Sequence of Cytochrome P450 2C19 (Homo sapiens) (P33261 whole entry, looked up): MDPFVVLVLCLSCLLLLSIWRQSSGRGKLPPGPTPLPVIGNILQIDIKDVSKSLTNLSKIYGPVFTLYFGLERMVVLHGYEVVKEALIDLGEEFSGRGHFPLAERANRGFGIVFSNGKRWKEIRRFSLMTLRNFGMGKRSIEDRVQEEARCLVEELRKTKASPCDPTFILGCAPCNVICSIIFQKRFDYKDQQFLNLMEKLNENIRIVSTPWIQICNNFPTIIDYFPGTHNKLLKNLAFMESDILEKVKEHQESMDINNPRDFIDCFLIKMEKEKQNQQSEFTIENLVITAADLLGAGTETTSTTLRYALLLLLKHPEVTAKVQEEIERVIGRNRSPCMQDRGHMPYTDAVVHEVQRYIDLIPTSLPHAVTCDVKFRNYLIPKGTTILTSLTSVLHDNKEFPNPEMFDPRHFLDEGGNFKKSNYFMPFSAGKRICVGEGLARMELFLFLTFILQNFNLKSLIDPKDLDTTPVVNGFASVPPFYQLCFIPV
Sequence of Voltage-gated inwardly rectifying potassium channel KCNH2 (Homo sapiens) (Q12809 whole entry, looked up): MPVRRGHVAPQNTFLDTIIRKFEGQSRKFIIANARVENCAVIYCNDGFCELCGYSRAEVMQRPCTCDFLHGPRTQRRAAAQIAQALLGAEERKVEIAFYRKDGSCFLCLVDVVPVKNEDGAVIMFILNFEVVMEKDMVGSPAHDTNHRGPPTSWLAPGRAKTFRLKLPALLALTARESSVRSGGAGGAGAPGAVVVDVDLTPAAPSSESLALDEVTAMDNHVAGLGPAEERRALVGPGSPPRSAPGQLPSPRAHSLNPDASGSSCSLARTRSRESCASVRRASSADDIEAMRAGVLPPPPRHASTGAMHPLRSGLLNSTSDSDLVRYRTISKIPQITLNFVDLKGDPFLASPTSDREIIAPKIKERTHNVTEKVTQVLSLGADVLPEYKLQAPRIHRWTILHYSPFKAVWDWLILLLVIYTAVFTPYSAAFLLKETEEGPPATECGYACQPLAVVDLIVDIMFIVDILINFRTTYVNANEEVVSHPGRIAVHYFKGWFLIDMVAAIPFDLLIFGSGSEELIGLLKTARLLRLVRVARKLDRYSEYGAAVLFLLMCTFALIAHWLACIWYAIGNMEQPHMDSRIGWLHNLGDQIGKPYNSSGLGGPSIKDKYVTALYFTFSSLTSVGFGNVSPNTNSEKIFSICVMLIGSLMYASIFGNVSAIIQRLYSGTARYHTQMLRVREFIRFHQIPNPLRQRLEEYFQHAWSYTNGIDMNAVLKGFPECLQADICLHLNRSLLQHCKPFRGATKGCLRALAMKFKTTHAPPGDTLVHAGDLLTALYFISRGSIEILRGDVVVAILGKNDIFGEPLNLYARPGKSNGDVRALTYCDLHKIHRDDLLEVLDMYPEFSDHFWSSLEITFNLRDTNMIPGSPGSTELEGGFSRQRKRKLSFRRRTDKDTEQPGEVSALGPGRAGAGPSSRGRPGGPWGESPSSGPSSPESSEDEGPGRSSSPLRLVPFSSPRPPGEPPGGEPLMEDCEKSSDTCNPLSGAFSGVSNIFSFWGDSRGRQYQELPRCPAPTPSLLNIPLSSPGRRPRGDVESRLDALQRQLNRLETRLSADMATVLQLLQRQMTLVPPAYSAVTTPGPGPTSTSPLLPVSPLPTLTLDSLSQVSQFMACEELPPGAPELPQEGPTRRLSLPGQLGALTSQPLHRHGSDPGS
Sequence of Cytochrome P450 2D6 (Homo sapiens) (P10635 whole entry, looked up): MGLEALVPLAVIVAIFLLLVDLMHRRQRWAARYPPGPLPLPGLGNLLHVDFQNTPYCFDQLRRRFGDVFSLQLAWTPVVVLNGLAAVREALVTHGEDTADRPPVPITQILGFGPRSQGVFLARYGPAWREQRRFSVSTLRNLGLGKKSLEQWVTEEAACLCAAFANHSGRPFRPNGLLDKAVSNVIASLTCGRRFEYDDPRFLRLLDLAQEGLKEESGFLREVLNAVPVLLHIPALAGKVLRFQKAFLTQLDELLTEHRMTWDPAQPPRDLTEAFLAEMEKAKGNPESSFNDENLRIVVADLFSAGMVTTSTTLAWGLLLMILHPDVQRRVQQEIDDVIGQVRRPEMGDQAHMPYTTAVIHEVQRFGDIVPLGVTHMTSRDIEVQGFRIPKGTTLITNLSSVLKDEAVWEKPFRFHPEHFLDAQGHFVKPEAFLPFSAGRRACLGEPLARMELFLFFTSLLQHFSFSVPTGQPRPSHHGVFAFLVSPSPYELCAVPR
Sequence of Nuclear receptor subfamily 1 group I member 2 (Rattus norvegicus) (Q9R1A7 whole entry, looked up): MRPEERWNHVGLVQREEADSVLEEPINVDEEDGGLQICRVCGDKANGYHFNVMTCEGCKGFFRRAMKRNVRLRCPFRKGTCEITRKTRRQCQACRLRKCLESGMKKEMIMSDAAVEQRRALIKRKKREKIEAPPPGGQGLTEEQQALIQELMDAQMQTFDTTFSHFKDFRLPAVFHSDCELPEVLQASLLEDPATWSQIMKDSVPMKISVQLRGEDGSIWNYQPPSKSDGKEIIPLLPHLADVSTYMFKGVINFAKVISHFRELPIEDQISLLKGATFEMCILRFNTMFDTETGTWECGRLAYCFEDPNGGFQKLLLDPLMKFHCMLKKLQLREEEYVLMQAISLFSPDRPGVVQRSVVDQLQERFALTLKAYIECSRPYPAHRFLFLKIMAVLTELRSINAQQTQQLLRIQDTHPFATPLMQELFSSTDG
Sequence of Cytochrome P450 1A2 (Homo sapiens) (P05177 whole entry, looked up): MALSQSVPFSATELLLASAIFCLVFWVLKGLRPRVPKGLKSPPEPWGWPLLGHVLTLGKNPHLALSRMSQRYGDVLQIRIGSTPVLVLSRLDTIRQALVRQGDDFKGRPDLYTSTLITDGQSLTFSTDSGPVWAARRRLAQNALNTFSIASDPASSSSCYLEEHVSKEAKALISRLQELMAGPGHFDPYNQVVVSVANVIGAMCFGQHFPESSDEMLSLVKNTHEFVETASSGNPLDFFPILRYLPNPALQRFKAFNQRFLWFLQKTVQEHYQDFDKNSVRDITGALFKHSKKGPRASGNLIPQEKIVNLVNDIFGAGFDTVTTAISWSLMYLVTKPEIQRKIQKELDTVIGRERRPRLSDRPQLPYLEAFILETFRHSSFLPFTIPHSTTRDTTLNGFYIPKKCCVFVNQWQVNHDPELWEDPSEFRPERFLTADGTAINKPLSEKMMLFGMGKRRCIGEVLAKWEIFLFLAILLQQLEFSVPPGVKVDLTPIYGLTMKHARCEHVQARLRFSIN
Sequence of Cytochrome P450 2C9 (Homo sapiens) (P11712 whole entry, looked up): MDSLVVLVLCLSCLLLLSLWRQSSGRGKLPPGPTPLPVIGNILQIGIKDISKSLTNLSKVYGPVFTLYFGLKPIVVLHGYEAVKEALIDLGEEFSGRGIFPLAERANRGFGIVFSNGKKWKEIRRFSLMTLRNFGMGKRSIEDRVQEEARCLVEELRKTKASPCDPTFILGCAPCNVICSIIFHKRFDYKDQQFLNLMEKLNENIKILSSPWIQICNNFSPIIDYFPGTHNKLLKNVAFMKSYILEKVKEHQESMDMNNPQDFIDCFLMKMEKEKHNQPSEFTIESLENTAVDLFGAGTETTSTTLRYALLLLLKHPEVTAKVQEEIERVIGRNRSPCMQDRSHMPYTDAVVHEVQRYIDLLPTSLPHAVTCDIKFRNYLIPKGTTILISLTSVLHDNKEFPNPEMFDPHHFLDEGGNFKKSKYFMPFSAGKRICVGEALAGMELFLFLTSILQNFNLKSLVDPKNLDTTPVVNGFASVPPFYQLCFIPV
Sequence of Nuclear receptor subfamily 1 group I member 2 (Homo sapiens) (O75469 whole entry, looked up): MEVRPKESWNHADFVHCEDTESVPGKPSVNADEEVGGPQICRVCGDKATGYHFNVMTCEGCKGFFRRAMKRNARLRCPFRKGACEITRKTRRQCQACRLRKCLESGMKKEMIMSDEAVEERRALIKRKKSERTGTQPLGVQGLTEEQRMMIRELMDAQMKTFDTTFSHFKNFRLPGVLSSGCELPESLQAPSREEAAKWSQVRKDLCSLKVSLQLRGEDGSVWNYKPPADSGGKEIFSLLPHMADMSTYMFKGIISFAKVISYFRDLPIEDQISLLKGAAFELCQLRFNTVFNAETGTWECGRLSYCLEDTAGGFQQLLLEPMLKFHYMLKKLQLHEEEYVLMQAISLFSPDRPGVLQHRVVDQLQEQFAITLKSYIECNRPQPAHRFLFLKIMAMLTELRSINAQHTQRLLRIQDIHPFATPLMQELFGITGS
Sequence of Cytochrome P450 3A4 (Homo sapiens) (P08684 whole entry, looked up): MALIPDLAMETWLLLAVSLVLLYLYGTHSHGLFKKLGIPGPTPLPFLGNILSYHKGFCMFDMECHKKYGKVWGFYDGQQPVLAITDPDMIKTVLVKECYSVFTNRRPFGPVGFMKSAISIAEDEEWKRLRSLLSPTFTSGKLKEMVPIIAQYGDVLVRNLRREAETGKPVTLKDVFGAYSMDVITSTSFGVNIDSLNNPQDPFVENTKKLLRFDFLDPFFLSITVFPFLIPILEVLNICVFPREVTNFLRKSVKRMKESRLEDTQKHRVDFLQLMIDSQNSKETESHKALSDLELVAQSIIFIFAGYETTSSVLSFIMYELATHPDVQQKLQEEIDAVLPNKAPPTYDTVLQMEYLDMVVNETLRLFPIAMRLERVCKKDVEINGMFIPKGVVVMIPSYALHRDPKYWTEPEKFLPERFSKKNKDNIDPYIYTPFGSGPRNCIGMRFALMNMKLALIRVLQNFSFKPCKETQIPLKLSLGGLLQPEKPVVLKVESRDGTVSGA

OC[C@H]1O[C@@H](OCCc2ccc(O)cc2)[C@H](O)[C@@H](O)[C@@H]1O
inactive: Potency [1] | Potency [2] | Potency [3] | Potency [4] | Potency [5] | Potency [6] | Potency [7] | Potency [8] | Potency [9]

C=CCOc1ccccc1OCC(O)CNC(C)C (stereo not given)
active: Potency [13] 9.77 µM | Potency [8] 10.2 µM
inactive: Potency [1] | Potency [2] | Potency [3] | Potency [4] | Potency [5] | max activation [10] 5.72% | Potency [11] | Potency [12] | Potency [6] | Potency [14] | Potency [9]

CCC(C)(C)CC
inactive: Potency [1] | Potency [2] | Potency [15] | Potency [4] | Potency [5] | Potency [13] | Potency [6] | Potency [7] | Potency [8] | Potency [14] | Potency [9]

OCCNCc1ccccc1
inactive: Potency [1] | Potency [2] | Potency [15] | Potency [4] | Potency [5] | Potency [7] | Potency [9]
active: Potency [13] 35.6 µM | Potency [6] 44.8 µM

CCOC(=O)Cc1cccc2ccccc12
active: Potency [6] 20 µM
inactive: Potency [1] | Potency [2] | Potency [15] | Potency [4] | Potency [5] | Potency [13] | Potency [7] | Potency [14] | Potency [9]

O=C1c2ccccc2S(=O)(=O)N1CCCCN1CCN(c2ncccn2)CC1
active: Potency [13] 1.38 µM | Potency [7] 15.5 µM
inactive: Potency [1] | Potency [2] | Potency [15] | Potency [4] | max activation [10] 0.873% | Potency [6] | Potency [8] | Potency [9]

Cc1cc(C(=O)O)ccc1[N+](=O)[O-]
active: Potency [13] 56.5 µM | Potency [8] 40 µM
inactive: Potency [1] | Potency [2] | Potency [15] | Potency [4] | Potency [5] | Potency [7] | Potency [14] | Potency [9]

Cc1nn(C)c(Oc2ccccc2)c1/C=N/OCc1ccc(C(=O)OC(C)(C)C)cc1
active: Potency [1] 0.0863 µM | Potency [5] 38.6 µM | Potency [6] 2 µM
inactive: Potency [2] | Potency [15] | Potency [13]

CN1CCC(=C2c3ccccc3Sc3ccccc32)CC1
inactive: Potency [2] | Potency [5] | max activation [10] -5.4% | Potency [7] | Potency [8]
active: Potency [1] 23.7 µM | Potency [11] 10 µM | Potency [12] 14.1 µM | Potency [13] 3.47 µM | Potency [6] 38.9 µM | Potency [14] 12 µM

COc1ccc(C(=O)c2ccc(OC)cc2O)c(O)c1
inactive: Potency [1] | Potency [2] | Potency [14]
active: Potency [5] 27.5 µM | Potency [6] 0.802 µM | Potency [7] 11.3 µM | Potency [8] 0.402 µM | Potency [9] 25.4 µM

CCCCNc1ccc(C(=O)OCCOCCOCCOCCOCCOCCOCCOCCOCCOC)cc1
inactive: Potency [1] | Potency [2] | Potency [4] | max activation [10] -3.41% | Potency [11] | Potency [12] | Potency [13] | Potency [8] | Potency [14]
active: Potency [7] 12.3 µM

OCCN1CCN(CCCN2c3ccccc3C=Cc3ccccc32)CC1
active: Potency [1] 23.7 µM | Potency [5] 6.68 µM | Potency [12] 10 µM | Potency [13] 13.8 µM
inactive: Potency [2] | Potency [15] | max activation [10] -15.2% | Potency [6] | Potency [7]

COc1ccc(-c2nc3ccc(C4=NNC(=O)CC4C)cc3[nH]2)cc1 (stereo not given)
active: Potency [3] 23.7 µM | Potency [5] 13.3 µM | Potency [10] 22.4 µM | Potency [8] 3.63 µM
inactive: Potency [1] | Potency [15] | Potency [4] | Potency [11] | Potency [13] | Potency [14] | Potency [9]

Nc1ccc(N)c2c1C(=O)c1ccccc1C2=O
active: Potency [1] 9.69 µM | Potency [3] 24.3 µM | Potency [4] 21.7 µM | Potency [13] 35.6 µM | Potency [6] 22.4 µM | Potency [7] 12.6 µM | Potency [8] 0.399 µM | Potency [9] 5.64 µM
inactive: Potency [15] | Potency [5] | Potency [14]

CCC(CC)Nc1ccc(C)c(C)c1
inactive: Potency [1] | Potency [2] | Potency [15] | Potency [4] | Potency [5] | Potency [13] | Potency [14] | Potency [9]
active: Potency [6] 7.1 µM

CN(C)CCCN1c2ccccc2Sc2ccccc21
active: Potency [1] 23.7 µM | Potency [14] 9.52 µM
inactive: Potency [2] | Potency [15] | Potency [4] | max activation [10] -2.41%

O=C(O)C1(C(=O)Nc2ccc(Cl)cc2Cl)CC1
active: Potency [5] 24.3 µM | Potency [7] 15.9 µM | Potency [8] 39.9 µM
inactive: Potency [1] | Potency [2] | Potency [15] | Potency [4] | Potency [14] | Potency [9]

CCO[C@H](Cc1ccc(OCCc2ccc(OS(C)(=O)=O)cc2)cc1)C(=O)O
inactive: Potency [1] | Potency [2] | Potency [15] | Potency [4] | Potency [6] | Potency [8] | Potency [14] | Potency [9]

CCCCC/C=C\C/C=C\CCCCCCCC(=O)NC(C)c1ccccc1 (stereo not given)
active: Potency [13] 4.36 µM | Potency [6] 4.9 µM
inactive: Potency [1] | Potency [2] | Potency [15] | Potency [4] | Potency [8]

CN(C)c1ccc(/C=C/c2ccc([N+](=O)[O-])cc2)cc1
inactive: activity change, negative = cytotoxicity [1] -0.583% [at 8.39 µM] | caspase activation [2] 0.696% [at 8.39 µM] | caspase-3/7 activation [15] -2.91% [at 8.39 µM] | activity change, negative = cytotoxicity [4] 14.3% [at 8.39 µM] | activity change, negative = inhibition [6] 15.9% [at 10.5 µM] | activity change, negative = inhibition [7] -1.18% [at 10.5 µM] | activity change, negative = inhibition [14] 3.51% [at 6.97 µM] | activity change, negative = inhibition [9] 3.87% [at 10.5 µM]
